S2 tox: reduces viability in counter-screen for ATXN expression inhibitors; AID 651635; Potency, µM (top dose mostly 56.7 µM), hits mostly cytotoxic; 0.49% of 400,000 active; S2 cells (HEK-293 line with an ATXN2-luciferase reporter) viability, CellTiter-Fluor protease fluorescence, 24 h; note: nearly all actives have a fitted effect of over 40% in size
HepG2 tox: counter-screen for TGF-b inhibitors: cytotoxicity in HepG2 cells; HepG2 CAGA-GFP viability, ATP luminescence, 18 h; Potency, µM (top dose mostly 46.1 µM), for the others: at the top dose activity change, negative = cytotoxicity, hits mostly cytotoxic; 0.76% of 410,000 active; AID 588856
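HepG2 CAGA-GFP cells (1000/well, DMEM with 1% FBS) received compound, then TGF-beta at 500 pg/mL final, and were incubated 18 hours at 37 degrees C. Viability was read by CellTiter-Glo luminescence. Media-only wells were set as complete cell-killing and DMSO as no toxicity.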
TGFb inhibitor: TGF-b pathway inhibition; Potency, µM (top dose mostly 46.1 µM), inactives show at the highest dose activity, negative = inhibition, actives largely listed as inhibitors; 1.2% of 410,000 active; AID 588855; HepG2 CAGA-GFP TGF-b/SMAD3 reporter, GFP fluorescence, 18 h; TGF-beta stimulated, 500 pg/mL final; note: % is set by controls: 0 for no effect and ±100 for the full control effect; nearly all actives have a fitted effect of over 65% in size
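Inhibition of TGF-beta-driven CAGA-GFP reporter expression in HEPG2 cells is measured by cellular GFP fluorescence after 18 h stimulation with 500 pg/mL recombinant TGF-beta in 1% FBS medium at 37 degrees C.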
Gal4-VP16 FLuc: inhibits Gal4-VP16 luciferase reporter, ROR gamma counter-screen. 3.5% of 310,000 active. Drosophila S2 Gal4-VP16 UAS-luciferase, luminescence, 20 h. Potency, µM (top dose mostly 53.6 µM), for the others: at the highest dose activity, negative = inhibition, hits mostly inhibitors;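 note: Gal4-VP16 expression switched on by copper sulfate through the metallothionein promoter; % is set by controls: 0 for no effect and ±100 for the full control effect; nearly all actives have a fitted effect of over 50% in size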
ATXN2 expr inh: inhibitors of ATXN2 expression. 0.72% of 360,000 active. Potency, µM (titrated, usually from 57 µM), without a hit: at the top dose activity change, negative = inhibition, usual class: inhibitors. HEK-293 ATXN2-luciferase reporter, luminescence, 24 h. AID 1745845; note: % is set by controls: 0 for no effect and ±100 for the full control effect; nearly all actives have a fitted effect of over 55% in size
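qHTS (up to 57 uM final) was run with 24 h compound exposure of reporter cells at 37 °C. Each well was multiplexed: SteadyGlo luminescence measured ATXN2-luciferase expression after a fluorogenic Gly-Phe-AFC viability readout (25 uM final).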
RORgamma inh: inhibitors of mouse ROR gamma transcriptional activity; Potency, µM (highest dose often 53.6 µM), without a hit: top-dose activity change, negative = inhibition, hits mostly inhibitors; 5.4% of 310,000 active; Drosophila S2 Gal4-RORgamma UAS-luciferase reporter, 20 h; AID 2551; note: % is set by controls: 0 for no effect and ±100 for the full control effect; nearly all actives have a fitted effect of over 60% in size
Target sequence (P51450 whole entry, looked up, the tested form may be a part): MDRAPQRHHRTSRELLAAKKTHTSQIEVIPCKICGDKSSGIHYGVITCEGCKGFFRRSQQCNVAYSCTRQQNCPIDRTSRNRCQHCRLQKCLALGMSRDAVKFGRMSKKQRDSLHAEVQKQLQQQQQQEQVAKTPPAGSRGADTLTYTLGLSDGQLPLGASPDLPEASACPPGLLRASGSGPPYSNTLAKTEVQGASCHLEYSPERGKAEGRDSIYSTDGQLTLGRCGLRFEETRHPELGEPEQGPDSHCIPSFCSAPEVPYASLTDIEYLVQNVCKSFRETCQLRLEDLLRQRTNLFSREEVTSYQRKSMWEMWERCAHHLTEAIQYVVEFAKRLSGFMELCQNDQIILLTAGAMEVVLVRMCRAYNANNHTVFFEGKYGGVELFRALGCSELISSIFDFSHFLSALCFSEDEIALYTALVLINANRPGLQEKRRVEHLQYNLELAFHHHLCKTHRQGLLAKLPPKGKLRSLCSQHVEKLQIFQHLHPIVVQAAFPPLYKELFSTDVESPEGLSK
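Stably transfected Drosophila Schneider cells are the test system, with ROR gamma fused to Gal4 and luciferase under UAS control; luminescence is read after 20 hr of 700 uM copper sulfate induction at ambient temperature.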
Numbers without * were called inactive; i = inactive; ? = inconclusive; . = no result given; [ ] = dose if it differs, or a comment. Compounds with a hit are over-represented: about 6.1% of the library has one in this group of screens. Calls come from the whole dose curve; as a rule, active = well fitted curve in the direction sought with a large enough effect; inconclusive = small, poorly fitted or top-dose-only effect, or another doubt; inactive = no such curve, though single readings can be large; an effect the other way counts as inactive or inconclusive. Potency is the fitted concentration of half-maximal effect.

SMILES | S2 tox | HepG2 tox | TGFb inhibitor | Gal4-VP16 FLuc | ATXN2 expr inh | RORgamma inh
CCOC(=O)c1c(NC(=O)CSc2nc3ccccc3o2)sc(C(C)=O)c1C | i | 3% | -15% | ? | 28% | 13µM*
O=C(Cn1cc(C(F)(F)F)ccc1=O)N/N=C/c1ccccc1O | i | -47% | -24% | 10µM* | 0% | 2µM*
Cc1ccc(C)c(NCc2n[nH]c(=S)n2-c2ccccc2)c1 | i | -7% | 10% | -5% | -11% | -20%
Cc1ccc2[nH]cc(C(O)c3c[nH]c4ccc(C)cc34)c2c1 | . | 10% | 10µM* | . | . | .
COc1ccc(CCNC(=O)CCCn2c(=O)c3ccccc3n(Cc3c(C)cc(C)cc3C)c2=O)cc1OC | i | -12% | 0% | . | 16% | .
CC(=O)Nc1cccc(NC(=S)Nc2cccc3ccccc23)c1 | i | -17% | -16% | ? | 9% | 13µM*
CC(C)(C)NC(=O)C12CC3CC(CC(Cl)(C3)C1)C2 | i | 15% | -6% | -14% | 0% | 4%
COCCN=C1NN=C(c2ccc(C)c([N+](=O)[O-])c2)CS1 | i | -1% | 0% | -16% | 5% | 13µM*
COC(=O)/C=C/C(=O)Nc1cccnc1 | i | -56% | 0% | 14% | 19% | 11µM*
CCOc1ccc(-c2nc(SCC(=O)Nc3ccc4c(c3)OCCO4)c(-c3ccc(F)cc3)[nH]2)cc1 | i | 13µM* | ? | . | 4% | .
O=C(NNS(=O)(=O)c1ccc(F)cc1)c1cnn(-c2ccccc2)c1C(F)(F)F | i | -18% | -6% | 13µM* | . | ?
CCn1cc(C(=O)N2CCN(c3cccc(C)c3C)CC2)c2cc(OC)c(OC)cc2c1=O | ? | -10% | 10µM* | . | ? | .
COc1ccc2[nH]cc(CCNC(=O)Nc3cc(C)cc(C)c3)c2c1 | ? | 4% | -17% | . | -31% | .
CCOC(=O)c1cccc(NC(=O)CCc2c(C)nn(-c3ccc(N4CCOCC4)nn3)c2C)c1 | i | 0% | ? | . | 10% | .
CCCn1c2ccccc2c2cnn(CC(=O)N3CCC(C)CC3)c(=O)c21 | . | 3% | ? | . | . | .
Clc1ccccc1Nc1nc(NCC2CC2)nc2ccsc12 | i | -22% | -7% | . | -16% | .
CCc1cc2cc(C)cc(C)c2[nH]c1=S | i | -52% | 0% | -20% | -3% | 7.1µM*
O=C(CCl)N1c2ccccc2SCC1c1ccccc1 (stereo not given) | 20µM* | -104% | ? | 14µM* | ? | 11µM*
Cc1c(N2C(=O)CSC2=S)c(=O)n(-c2ccccc2)n1C | i | -39% | -2% | 1% | -18%[11.3 µM] | 13µM*
CCOc1ccc(C(NC(C)=O)c2cc(Cl)c3cccnc3c2O)cc1 (stereo not given) | . | -59% | 3.2µM* | . | . | .
CCCCCn1c(=O)c(-c2nc3ccccc3[nH]2)c(O)c2ccccc21 | i | 5% | 20% | 7.9µM* | -1% | 1.6µM*
CN(C)c1ccc(/C=C/c2ccnc3cc(Cl)ccc23)cc1 | . | -9% | 35% | . | . | .
Fc1ccc(/C=C/c2ccc3ccccc3n2)cc1 | . | -30% | ? | . | . | .
Cc1ccc(NC(=O)N(Cc2cn(C)c3ccccc23)C2CCCCC2)cc1C | i | -9% | 37% | . | 34% | .
Cc1ccc(CN(Cc2ccco2)c2cnc(S(C)(=O)=O)nc2C(=O)Nc2ccccc2Br)o1 | i | -10% | -6% | . | 7% | .
SMILES | S2 tox | HepG2 tox | TGFb inhibitor | Gal4-VP16 FLuc | ATXN2 expr inh | RORgamma inh
CCOC(=O)c1c(S(=O)(=O)NCC(=O)N2CCN(c3cccc(Cl)c3)CC2)c(C)n(C)c1C | i | -7% | -21% | . | -2% | .
CC(=O)N1CCC[C@H]1C(=O)NCC1Cc2cc(F)cc(-c3ccc(F)c(C)c3)c2O1 (stereo not given in full) | i | . | . | . | . | .
Cc1ccc(C(=O)NC(=S)Nc2ccc(CN3CCCCC3)cc2)c(C)c1 | i | -23% | 2% | ? | -13% | 13µM*
NC(=O)c1ccc[n+]([C@@H]2O[C@H](COP(=O)([O-])OP(=O)(O)OC[C@H]3O[C@@H](n4cnc5c(N)ncnc54)[C@H](O)[C@@H]3O)[C@@H](O)[C@H]2O)c1 | i | . | . | . | . | .
O=C(Nc1cc(Sc2ccccn2)cc([N+](=O)[O-])c1)c1cccc(Cl)c1 | ? | -69% | 11µM* | ? | ? | -3%
Cc1ccc2onc(CNC(=O)Nc3cc(F)ccc3F)c2c1 | i | -7% | -30% | . | -5% | .
CC(=O)c1ccc(NC(=O)Cn2ncc3c(C)n(Cc4ccc(F)cc4)c(C)c3c2=O)cc1 | . | -1% | -2% | . | . | .
Cn1c(=O)c2c(nc(CN3CCC(Cc4ccccc4)CC3)n2CCN2CCOCC2)n(C)c1=O | i | -1% | -5% | 5% | -10% | -1%
Cn1nnnc1SC1CC(=O)N(c2ccccc2)C1=O (stereo not given) | i | 14% | -12% | ? | . | 7.9µM*
CC(C)(C)n1ncc2c(=O)n(Cc3ccc(F)cc3Cl)cnc21 | . | -38% | -6% | . | . | .
O=C(Nc1ccc(-c2nc3ccccc3o2)cc1)C1CCCO1 (stereo not given) | i | -27% | 3% | ? | ? | -35%
COc1ccccc1-c1sc2cc3c(cc2c1-c1ccc(OCCN2CCCCC2)cc1)OCO3 | ? | 10µM* | ? | . | ? | .
Cc1cc(C)nc(SCC(=O)c2ccc(O)c(O)c2)n1 | i | -11% | 1% | ? | 8% | -44%
CCc1cc2c(nc1CC)CCN(CC/C(C)=N/O[C@@H](C)c1cn([C@H](CO)Cc3ccccc3)nn1)C2 | . | . | . | 12%[10 µM] | . | -7%[10 µM]
Cc1ccc(C(=O)Nc2cccc(C(F)(F)F)c2)cc1NC(=O)c1csc(-c2ccncc2)n1 | ? | -56% | -7% | 2% | ? | -17%
S=c1[nH]nc(-c2n[nH]c3c2CCC3)n1/N=C/C=C/c1ccccc1 | i | -40% | -16% | -5% | . | -40%
COCCNC(=S)N/N=C1\CC(C)CC(C)(C)C1 (stereo not given) | i | -19% | -20% | 3.5µM* | -28% | 1µM*
NS(=O)(=O)c1ccc(CNC(=S)Nc2ccc(Cl)c(Cl)c2)cc1 | i | -26% | -32% | -1% | -31% | 38%
CCOC(=O)c1ccc(NC(=O)CC2Sc3ncnn3C2=O)cc1 (stereo not given) | i | 3% | -3% | 22µM* | -3% | ?
CCCCNc1cc(NC(C)=O)cc2cc(OC)c(OC)cc12 | i | -31% | 10µM* | 3% | -16% | ?
CC(O)(c1ccc(F)c(F)c1)c1nc(-c2cnc3ccccc3c2)cs1 (stereo not given) | i | -29% | 16µM* | . | -27% | .

Bioassay records deposited in PubChem BioAssay by National Center for Advancing Translational Sciences (NCATS).
